Compound activity: PubChem, Broad Institute
Hits are enriched below; roughly 2.8% of the tested compounds scored in any of these assays.
PAX8 reporter: lowers PAX8-driven luciferase in RMG-I cells | RMG-I TPO-luciferase reporter, SteadyGlo, 24 h | inhibition, % at 12.6 µM | 1.2% of 360,000 active | AID 652154;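 active = mean replicate inhibition at least 60% with every replicate also reaching 60%; inconclusive = only one of the two criteria is met; inactive = mean below 60% and not all replicates reaching 60%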;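 note: luciferase light reporting Pax8 driven TPO promoter activity; plate controls were median of neutral control wells for no effect and mitoxantrone controls for full effect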
HIV Env fusion: inhibitors of HIV Env-mediated cell fusion; HeLa-JRFL Env/CEM21 cell fusion, luciferase; inhibition, % at 12.3 µM; 1.1% of 360,000 active; AID 651610;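 active = mean replicate inhibition score of at least 50 and every replicate individually at or above 50; inconclusive = only one of the two criteria met; inactive = mean below 50 and not all replicates reaching 50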;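 note: 0% = plate neutral controls and 100% = maraviroc near 300 nM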
Shn3 3UTR inh: reduces Shn3 3'UTR luciferase signal in osteoblasts; Clone20 osteoblast Shn3 3'UTR firefly luciferase, 24 h; inhibition, % at 12.5 µM; 0.52% of 360,000 active;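 active = mean inhibition of at least 75% with every replicate also reaching 75%; inconclusive = mean inhibition at least 75% but some replicate below; inactive = mean inhibition below 75%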;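 note: 0% = median of neutral control wells and 100% = pilot-screen positive control compound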
Glyco luc inh: N-linked glycosylation inhibition | D54 ERlucT glycosylation luciferase reporter, 24 h; percent of 100 nM tunicamycin response | reporter increase, % at 12.5 µM | 0.23% of 360,000 active | AID 588692;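 active = mean luciferase reporter signal, scaled so untreated is 0 and the glycosylation-blocking control 100, at or above a set limit in every replicate; inconclusive = mean reaches the limit but not every replicate does; inactive = mean below the limit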;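 note: luciferase carries N-glycosylation sites so blocking glycosylation raises the light; 0% = median of neutral control wells and 100% = median of 100 nM tunicamycin wells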
EBV LMP1 NFkB: inhibitors of Epstein-Barr LMP1-induced NF-kappaB reporter | inhibition, % at 12.5 µM | LMP1-induced NF-kappaB luciferase reporter cells, luminescence | 0.69% of 350,000 active; in the data active = inhibition above about 41%; inconclusive = no clear call, values can overlap the other calls;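 note: 0% = neutral control wells and 100% = reference inhibitor control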
NSD2 HMT inh: NSD2 (human) methyltransferase inhibition. O96028. NSD2 peptide methylation, AlphaScreen, 120 min. inhibition, % at 12.5 µM. 0.54% of 310,000 active. AID 743445; in the data active = inhibition above about 50%
Numbers without * were called inactive; ? = inconclusive; . = no result shown; [ ] = remark or other dose.

SMILES | PAX8 reporter | HIV Env fusion | Shn3 3UTR inh | Glyco luc inh | EBV LMP1 NFkB | NSD2 HMT inh
NC(c1csc(NC(=O)Nc2cccc(Cl)c2)n1)C1CCCCC1 (stereo not given) | 0 | -17 | 37 | -4 | . | 4
COC(=O)c1sc(N)c(C(=O)OC)c1COC(=O)c1c(C)noc1C | -3 | -5 | -3 | 25 | 3 | -2
COC(=O)C1=C(C)N(Cc2ccc(F)cc2)C(=S)NC1c1ccc(Cl)cc1 (stereo not given) | 6 | 59* | . | . | . | .
C[C@@H]1CN([C@@H](C)CO)C(=O)c2cc(NC(=O)Nc3ccccc3)ccc2O[C@H]1CN(C)C(=O)Nc1cccc2ccccc12 | . | -19[16.7 µM] | 11 | 3 | 58* | .
O=C(C[n+]1ccc(Cc2ccccc2)cc1)Nc1ccc([N+](=O)[O-])cc1Cl | 1 | -9 | -6 | 2 | -8 | 15
Cc1ccccc1NS(=O)(=O)c1ccc2c3c(cccc13)C(=O)N2C | -6 | -19 | 8 | 42* | -20 | -5
O=C1c2cccnc2C(=O)N1Cc1ccc(F)cc1S(=O)(=O)NCc1ccco1 | 5 | 0 | 12 | 0 | 72* | 3
C#CCN(C[C@@H]1[C@@H](OC(=O)NCc2ccco2)[C@@H](OC(=O)NCc2ccco2)Cn2c(=O)ccc(=O)n21)S(=O)(=O)c1ccc(C)cc1 | 73* | 29 | -5 | -4 | 23 | .
Cc1ccc(S(=O)(=O)N[C@@H]2CC[C@H](CCn3cc(C(C)C)nn3)O[C@@H]2CO)cc1 | 0 | 2[16.7 µM] | . | . | . | .
C[C@@H]1CN([C@@H](C)CO)C(=O)c2cc(NC(=O)Nc3cccc4ccccc34)ccc2O[C@@H](C)CCCCO[C@H]1CN(C)C(=O)c1ccccc1 | 17 | 61*[16.7 µM] | 17 | -5 | -3 | .
Cc1ccc(S(=O)(=O)Nc2ccc3c(c2)C(=O)N([C@H](C)CO)C[C@@H](C)[C@H](CN(C)C(=O)Nc2ccc(C(F)(F)F)cc2)OCCCC[C@@H](C)O3)cc1 | 69* | 20[16.7 µM] | . | . | . | .
COc1ccccc1-c1cnc2c(c1)C(=O)N([C@H](C)CO)C[C@@H](C)[C@H](CN(C)Cc1ccc(C(=O)O)cc1)O2 | . | -16[16.7 µM] | . | . | . | .
COc1cccc(CN(C(=O)Cc2c[nH]c3ccccc23)C(C(=O)NC2CCCCC2)c2cccs2)c1 (stereo not given) | 34 | 91* | 27 | -6 | 1 | 3
COc1cc2c(cc1OC)C(c1cc(Br)ccc1F)N(C(=O)CCl)CC2 (stereo not given) | -18 | -78 | 98* | 22 | -10 | 7
CN1c2ccc(-c3ccccc3)cc2[C@@H]2[C@@H](CCN2C(=O)Nc2ccccc2F)[C@@H]1CO | 16 | . | . | . | . | .
Cc1cccc(Nc2nc3c(s2)CCCC3)c1 | -216 | -56 | -80 | -7 | -43 | 3
Cc1ccc(C2=NN=C(NC(=O)CSc3nnc4c5ccccc5n(C)c4n3)SC2)cc1 | . | . | -12 | 1 | -13 | -3
COCC(=O)N(C)C[C@H]1Oc2ncc(-c3ccccc3C)cc2C(=O)N([C@@H](C)CO)C[C@H]1C | . | 5[16.7 µM] | . | . | . | .
CN1C(=O)C(CC(=O)NC2CCCCC2)SC1=Nc1ccccc1 (stereo not given) | 7 | 0 | 2 | 1 | 64* | 1
O=C(COC(=O)c1ccco1)Nc1cccc(S(=O)(=O)N2CCOCC2)c1 | 92* | 20 | -8 | 0 | -4 | 1
CC1(C)CC(N=c2cc(-c3ccccc3)oc3ccc(Cl)cc23)CC(C)(C)N1 | -21 | -46 | -143 | ? | -53 | 15
COc1ccc(CNC(=O)c2c(C)oc3c2C(=O)c2ccccc2C3=O)cc1 | 28 | 64* | 76 | -19 | 13 | .
Cc1ccc(S(=O)(=O)N(C)C[C@@H]2Oc3c(NC(=O)C4CCOCC4)cccc3C(=O)N([C@@H](C)CO)C[C@@H]2C)cc1 | -18 | -16[16.7 µM] | . | . | . | .
COCC(=O)Nc1ccc2c(c1)[C@@H]1C[C@@H](CC(=O)NC3CCCC3)O[C@@H](CO)[C@@H]1O2 | 0 | -3[16.7 µM] | . | . | . | .
C[C@@H](NC(=O)C[C@H]1C[C@@H]2c3cc(NS(=O)(=O)c4ccc(F)cc4)ccc3O[C@@H]2[C@H](CO)O1)c1ccccc1 | 21 | 86*[16.7 µM] | . | . | . | .
SMILES | PAX8 reporter | HIV Env fusion | Shn3 3UTR inh | Glyco luc inh | EBV LMP1 NFkB | NSD2 HMT inh
C[C@@H]1CN([C@@H](C)CO)S(=O)(=O)c2ccc(C#Cc3ccccc3F)cc2O[C@@H]1CN(C)C(=O)c1ccc2c(c1)OCO2 | 78* | 35[16.7 µM] | . | . | . | .
O=[N+]([O-])c1cc2oc3c(c2c(C=NCc2ccncc2)c1O)CCCC3 | . | . | -7 | 3 | -15 | 65*
C[C@@H]1CN([C@@H](C)CO)C(=O)c2cc(NC(=O)c3ccccc3)ccc2O[C@@H](C)CCCCO[C@H]1CN(C)Cc1ccc(C(F)(F)F)cc1 | 88* | 18[16.7 µM] | . | . | . | .
O=C(NC(c1ccc(F)cc1)c1ccc2ccccc2n1)C1CCN(CCOc2ccc(Cl)cc2)CC1 (stereo not given) | 57 | 77* | 2 | -4 | . | 2
COc1ccccc1C#Cc1ccc([C@@H]2[C@@H](CO)N(C(=O)C3CCCCC3)[C@H]2C#N)cc1 | 85* | 8[16.7 µM] | . | . | . | .
CC(Sc1nc(-c2ccccc2)cc(C(F)(F)F)n1)C(=O)N1CCCCC1 (stereo not given) | . | . | -1 | -4 | -3 | -11
C[C@@H]1CN([C@@H](C)CO)C(=O)c2cc(-c3cccnc3)cnc2O[C@@H]1CN(C)Cc1ccc(-c2ccccc2)cc1 | . | -2[16.7 µM] | . | . | . | .
O=C(NC1CCCCC1)C(c1cccs1)N(Cc1cccs1)C(=O)c1ccco1 (stereo not given) | . | 84* | 20 | -3 | 11 | .
COc1nc(OC)nc(Oc2ccc(Cl)cc2[N+](=O)[O-])n1 | 1 | -4 | -13 | 0 | -5 | 1
O=C(/C=C\Nc1ccccn1)c1ccccc1 | . | . | 16 | -15 | 33 | 0
CC(C)c1c(C(=O)N/N=C/c2ccc3c(c2)OCO3)nnn1-c1nonc1N | -22 | -3 | -18 | 6 | 0 | -6
